The whole screen tested about 290,000 compounds, of which about 27,000 (9.3%) were called active. This excerpt belongs to a sample that is enriched for actives. A number with no mark means an inactive call. No stated cut-off is given here; in the data, active means inhibition mostly above about 28% (no sharp cut-off); inactive means mostly below about 43%.
Assay: A qHTS for Small Molecule Inhibitors of Shiga Toxin; on inhibition: 0% is about no effect
Details: Vero cells, Shiga toxin protein synthesis inhibition reporter; at 38.7 µM, active compounds read high

Row | SMILES | inhibition
1 | O=C(Nc1ccccc1Cl)Nn1cnnc1 | 14.1%
2 | Cc1ccc(-c2ccnc3[nH]n(-c4ccccc4)c(=O)c23)cc1 | 17.7%
3 | CCOc1ncccc1C(=O)NCCc1ccc(OC)cc1 | -6.94%
4 | CN(C)N1C(N)=C(C#N)C(c2ccc(Br)cc2)C2=C1CCCC2=O (stereo not given) | -14.3%
5 | CCc1ccc(NC2Nc3cc(C)nn3S2)cc1 (stereo not given) | 52% (active)
6 | O=C(NCc1ccccc1)C(=O)NCC1OCCN1S(=O)(=O)c1ccc(Br)cc1 (stereo not given) | 3.85%
7 | Cc1ccccc1OCC(=O)Nc1nc(C)c(C(=O)N(C)C)s1 | 13.1%
8 | CCS(=O)(=O)C1=NSC2=NC(=O)/C(=C\c3ccc(OS(=O)(=O)c4ccccc4)cc3)C(=N)N21 | 14.7%
9 | COC(=O)[C@H](Cc1ccccc1)NC(=O)N1CC(C)OC(C)C1 (stereo not given in full) | -8.27%
10 | Cc1ccc(C(=O)CSc2ccccc2C(=O)O)cc1 | 39.6%
11 | COc1cccc(-n2c(=S)sc3c(=O)n(-c4ccccc4OC)c(SCC4OCCO4)nc32)c1 | -11.3%
12 | CC(C)C[C@@H](COc1ccccc1)N1CCN(CC(C)C)CCC1=O | 6.99%
13 | Cc1cccc(N=Nc2c(O)[nH]c3ccc(F)cc23)c1 | 143% (active)
14 | O=S(=O)(NCc1ccco1)c1cnc(Cl)c(Cl)c1 | -12.1%
15 | CCOc1cccc(-c2nnc(SCC(=O)NC3CC3)n2C)c1 | 27%
16 | COc1ccc(/C=N/Nc2ccccc2C(=O)O)cc1 | 31.8% (active)
17 | Brc1cccc(-c2nnc3n2CCC3)c1 | -4.22%
18 | Cn1c(CC(=O)Nc2ccc(F)cc2)nnc1SCC(=O)NC1CCCCC1 | -5.18%
19 | CC(C)NC(=O)N1CCN(c2ccncc2S(=O)(=O)N2CCCCC2)CC1 | -38.7%
20 | COc1ccc(C(=O)NC(=S)N2CCCCC2c2cccnc2)cc1OC (stereo not given) | -4.75%
21 | CCOC(=O)N1CCC(NC(=O)CCc2ccccc2)CC1 | -1.93%
22 | CC(=O)N1C(=O)C2(Nc3ccccc3N2)c2ccccc21 | -7.58%
23 | O=C(NCc1ccccc1Cl)c1csc2c1CCCCC2 | 11.2%
24 | CCOC(=O)c1ccccc1NS(=O)(=O)c1c(C)nc2sccn2c1=O | -9.62%

Row | SMILES | inhibition
25 | Cc1cc2c(c(=O)n1Cc1ccccc1)C1O[C@](CCCCN3C(=O)c4ccccc4C3=O)(Cc3ccccc31)O2 | inactive
26 | COc1ccc(N2CCN(C(=O)c3ccc(N4CCCCS4(=O)=O)cc3)CC2)cc1 | 3.75%
27 | O=C(CSc1nnc(-c2c[nH]c3ccccc23)o1)c1ccccc1 | 22.5% (active)
28 | COc1ccccc1CN1CCN(Cc2cc(OC)c(OC)cc2OC)CC1 | 7.78%
29 | CCOC(=O)C1(Cc2ccccc2C)CCCN(S(C)(=O)=O)C1 (stereo not given) | -1.22%
30 | O=C(c1cn(-c2ccccc2)nc1-c1cccnc1)N1CCCCC1 | -13.3%
31 | COCCNC(=O)c1ccccc1-c1nc(-c2ccccc2Cl)no1 | 79.4% (active)
32 | COC(=O)c1cc(NC2c3ccccc3C(=O)N2c2ccc(Cl)cn2)cc(C(=O)OC)c1 (stereo not given) | 27.1%
33 | CCc1nc2cccnc2n1-c1ccc(C(=O)O)cc1 | -6.32%
34 | COC(=O)CSc1nc2ccccc2c(=O)n1Cc1ccccc1 | -8.77%
35 | CCc1ccnc(NC(=O)Nc2ccc(OCc3ccccc3)cc2)c1 | 17.6%
36 | O=C(Nc1ccc(S(=O)(=O)N2CCOCC2)cc1)c1ccc2ncsc2c1 | 64.5% (active)
37 | Cc1[nH]c2ccccc2c1SCC(=O)Nc1nccs1 | 63.6% (active)
38 | CCOC(=O)c1cc2cc(C)ccc2[nH]1 | 168% (active)
39 | CCC(C)C(NC(=O)C1CCC(=O)N1C(=O)OCc1ccccc1)C(=O)NC(C(=O)N1CCCC1C(N)=O)C(C)CC (stereo not given) | -2.25%
40 | COc1ccc(-c2nonc2NC(=O)c2oc3ccc(F)cc3c2C)cc1OC | -3.6%
41 | Cc1cccc(NC(=O)c2ccc(COc3ccccc3[N+](=O)[O-])o2)n1 | 32.9%
42 | CCOC(=O)c1sc(NC(=O)c2sc(C)nc2C)nc1C | 30.3%
43 | COc1cc(OC)c(C(=O)Nc2ccc(N(C)C)cc2)cc1OC | 77.9% (active)
44 | NC(=O)Cc1ccc2c(c1)[nH]c1ccccc12 | 11.9%
45 | Cn1c(CC(=O)Nc2ccccc2)nnc1SCC(=O)c1ccccc1 | 0.707%
46 | CSc1ccccc1N1CCN(CCCCCC(=O)NC2CCCc3ccccc32)CC1 (stereo not given) | -5.33%
47 | CC(C)c1ccc(C(=O)NCCCc2ccccc2)cc1 | 60.6% (active)
48 | COc1ccccc1C(=O)NC(CCSC)C(=O)NNC(=O)c1csc(N2CCOCC2)n1 (stereo not given) | -15.3%

Row | SMILES | inhibition
49 | CN(Cc1ccccc1)c1nc2c(c(=O)[nH]c(=O)n2C)n1CCSc1nc2ccccc2[nH]1 | -8.47%
50 | O=C(c1c(F)cccc1Cl)N1CCN(S(=O)(=O)c2ccc3c(c2)OCCCO3)CC1 | -6.3%
51 | Cc1cc(Cl)ccc1OCCCC(=O)Nc1cccc(-n2cnnn2)c1 | -13.8%
52 | Cc1ccc(S(=O)(=O)NNC(=O)/C=C/c2cccc(F)c2)cc1 | -5.71%
53 | CCN(CC)/[N+]([O-])=N/Oc1cc(O/[N+]([O-])=N/N2CCCC2CO)c([N+](=O)[O-])cc1[N+](=O)[O-] (stereo not given) | -5.78%
54 | O=C(Nc1nnc(SCc2c(Cl)cccc2Cl)s1)C1CCCO1 (stereo not given) | 86.4%
55 | CCS(=O)(=O)N1Cc2ccccc2CC1C(=O)Nc1nc2ccc(F)cc2s1 (stereo not given) | 99.4% (active)
56 | COC(=O)c1cccc(C(=O)N2CCC(CCC(=O)NCc3ccc(F)cc3)CC2)c1 | -4.62%
57 | Cc1ccc(C(=O)COc2cccc(NC(=O)c3ccco3)c2)cc1 | 14.8%
58 | Cc1cccc(NC(=S)Nc2ccc3cn[nH]c3c2)c1 | -14.2%
59 | Cc1ccc(N2CC(C(=O)NCCS(=O)(=O)N3CCN(c4ccccc4)CC3)CC2=O)cc1 (stereo not given) | 4.33%
60 | Cc1noc(NS(=O)(=O)c2ccc(N/C=C/C(=O)c3ccccc3)cc2)c1C | 71.6% (active)
61 | Cc1cc(CNC(=O)c2cccc([N+](=O)[O-])c2)c2ccccc2n1 | 54%
62 | CCN1CCC(=NNC(=O)c2ccc(C)c([N+](=O)[O-])c2)CC1 | 14.2%
63 | CC(CCc1ccccc1)NC(=O)COC(=O)c1ccc(F)cc1 (stereo not given) | -4.73%
64 | Cc1cc(C)c(S(=O)(=O)N(C)CC(=O)NCC2CCCO2)c(C)c1 (stereo not given) | -2.86%
65 | COc1ccccc1-c1nnc(NC(=O)c2ccc3ncsc3c2)o1 | 92.1% (active)
66 | CCN(C(=O)CN1C(=O)/C(=C/c2ccc(F)cc2)SC1=S)C1CCS(=O)(=O)C1 (stereo not given) | -8.73%
67 | CN1CCN(CCCCOc2cccc3ccccc23)CC1 | 29.7%
68 | COc1cc(NS(=O)(=O)c2ccc(NC(=S)NC(=O)c3ccc(Br)cc3)cc2)ncn1 | -2.95%
69 | COc1ccc(NC(=O)c2cc([N+](=O)[O-])ccc2NC(=O)CNC2CCCCC2C)c(OC)c1 (stereo not given) | 7.27%
70 | O=C(O)c1ccc(/C=N/Nc2nc(N3CCCCC3)nc(N3CCCCC3)n2)cc1 | -6.74%
71 | COc1cccc(N(C(=O)c2snc(C(N)=O)c2N)C(C(=O)NCC2CCCO2)c2c[nH]c3ccccc23)c1 (stereo not given) | -11.7%
72 | NC(=NC(=O)c1ccccc1)N1CCOCC1 | -9.05%

Row | SMILES | inhibition
73 | NC(=O)C1CCCN(CC(=O)N2CCN(c3ccccc3)CC2)C1 (stereo not given) | -5.2%
74 | CCOC(=O)c1cccc(NC(=O)C2CCN(c3ncnc4c3nc3n4CCCCC3)CC2)c1 | 10.8%
75 | CCN1/C(=C/c2ccc3ccc(C)cc3[n+]2CC)Sc2ccccc21 | 5.47%
76 | CN(C)CCCNC(=S)N1CCN(c2nc(-c3ccccc3)cs2)CC1 | 23.7%
77 | COc1cc(NC(=O)CCS(=O)(=O)c2ccc3c(c2)oc(=O)n3C)cc(OC)c1 | 15.8%
78 | COc1ccc(-c2nnc3ccc(SCc4ccccc4)nn23)cc1 | 9.35%
79 | Cc1ccc(NC(=O)c2cc3ccccc3o2)cc1 | 118% (active)
80 | CCOC(=O)C1(Cc2ccccc2C)CCCN(C(=O)c2ccc(COC)o2)C1 (stereo not given) | 121% (active)
81 | COc1ccc2c(C)c(CCC(=O)NC3CC3)c(=O)oc2c1C | 12.7%
82 | COc1ccc(-c2c3c(=O)n(C)c(=O)n(C)c3cn2-c2cccc(OC)c2)cc1 | 4.73%
83 | O=C(Cc1csc(Nc2nc(=S)[nH]c3ccccc23)n1)NCCCN1CCN(c2cccc(Cl)c2)CC1 | 15.7%
84 | CCOc1ccc(NC(=S)N2CCCCCC2)cc1 | 29.7%
85 | CCOc1ccc2c(c1)C(c1ccc(C)cc1)=NNC(c1ccc(C)cc1)=N2 | 85.1% (active)
86 | COc1ccc(C2/C=C\CN(C(=O)c3ccc(C)cc3)C(Cc3ccccc3)C(=O)N2Cc2ccc(F)cc2)cc1 (stereo not given) | 16.3%
87 | CCOC(=O)C1CCN(S(=O)(=O)c2ccc3c(c2)N(C)C(=O)CC(=O)N3C)CC1 | -0.654%
88 | COc1cc(/C=C2/C(=O)ON=C2C)ccc1OCc1ccccc1F | 145% (active)
89 | CN(C)C(=O)CCC(=O)N1CCCCC1C(=O)Nc1ccc(Oc2ccccc2F)cc1 (stereo not given) | -6.54%
90 | Clc1ccccc1SCc1nc2ccccc2[nH]1 | 79.4% (active)
91 | COc1ccc(C(C(=O)NC2CCCC2)N(CCCO)C(=O)Cn2nnc(-c3ccc(C)o3)n2)cc1 (stereo not given) | -6.08%
92 | COc1ccc(C2=NN(C(=O)c3cccnc3)C(c3ccccc3)C2)cc1 (stereo not given) | -14.3%
93 | Cc1ccc(N(C(=O)Cc2cccs2)C(C(=O)NCC2CCCO2)c2ccncc2)cc1 (stereo not given) | 59.4% (active)
94 | COc1ccc(CCNC(=O)CN2C(=O)CCSc3ccccc32)c(OC)c1 | -7.21%
95 | O=C(NCCCNC(=O)c1ccccc1Cl)c1cnccn1 | -8.38%
